# About 14,000 (4.5%) of roughly 310,000 compounds showed an effect of 50% or more. Effects have a minus sign here. The sample as a whole holds a higher share of strong results than the screen did.
# Target: human ether-à-go-go-related gene (hERG) potassium channel (human, UniProt Q12809)
# Assay: primary screen, population patch clamp on CHO cells stably expressing hERG; higher = less effect of the substance
# Experimental: Briefly, Chinese hamster ovary (CHO) cells stably expressing the hERG channel were dislodged from tissue culture flasks and dispensed into PPC plates. […] During the recording, background leak currents were estimated by a 100 ms step to -80 mV from an initial holding potential of -70 mV and subtracted from the subsequent current measurement. The campaign was conducted in two phases using slight differences in recording protocol. In the first phase, the initial voltage pulse used a 100 ms step to -30 mV from a holding potential of -70 mV, a 2 s conditioning step to +25 mV, and a 2 s test step to -30 mV. During the second phase of the screen, the potential during the conditioning step was raised to +45 mV. In both phases of the campaign, a secondary voltage pulse was applied using the same parameters as the second phase initial pulse. The initial and secondary pulses were applied in the absence of compound, and upon application of 1 μM and 10 μM test concentrations. […]
# 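Note: peak tail current of the secondary pulse compared with the same well before compound.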
# Chain of human ether-à-go-go-related gene (hERG) potassium channel (Q12809 whole entry, looked up): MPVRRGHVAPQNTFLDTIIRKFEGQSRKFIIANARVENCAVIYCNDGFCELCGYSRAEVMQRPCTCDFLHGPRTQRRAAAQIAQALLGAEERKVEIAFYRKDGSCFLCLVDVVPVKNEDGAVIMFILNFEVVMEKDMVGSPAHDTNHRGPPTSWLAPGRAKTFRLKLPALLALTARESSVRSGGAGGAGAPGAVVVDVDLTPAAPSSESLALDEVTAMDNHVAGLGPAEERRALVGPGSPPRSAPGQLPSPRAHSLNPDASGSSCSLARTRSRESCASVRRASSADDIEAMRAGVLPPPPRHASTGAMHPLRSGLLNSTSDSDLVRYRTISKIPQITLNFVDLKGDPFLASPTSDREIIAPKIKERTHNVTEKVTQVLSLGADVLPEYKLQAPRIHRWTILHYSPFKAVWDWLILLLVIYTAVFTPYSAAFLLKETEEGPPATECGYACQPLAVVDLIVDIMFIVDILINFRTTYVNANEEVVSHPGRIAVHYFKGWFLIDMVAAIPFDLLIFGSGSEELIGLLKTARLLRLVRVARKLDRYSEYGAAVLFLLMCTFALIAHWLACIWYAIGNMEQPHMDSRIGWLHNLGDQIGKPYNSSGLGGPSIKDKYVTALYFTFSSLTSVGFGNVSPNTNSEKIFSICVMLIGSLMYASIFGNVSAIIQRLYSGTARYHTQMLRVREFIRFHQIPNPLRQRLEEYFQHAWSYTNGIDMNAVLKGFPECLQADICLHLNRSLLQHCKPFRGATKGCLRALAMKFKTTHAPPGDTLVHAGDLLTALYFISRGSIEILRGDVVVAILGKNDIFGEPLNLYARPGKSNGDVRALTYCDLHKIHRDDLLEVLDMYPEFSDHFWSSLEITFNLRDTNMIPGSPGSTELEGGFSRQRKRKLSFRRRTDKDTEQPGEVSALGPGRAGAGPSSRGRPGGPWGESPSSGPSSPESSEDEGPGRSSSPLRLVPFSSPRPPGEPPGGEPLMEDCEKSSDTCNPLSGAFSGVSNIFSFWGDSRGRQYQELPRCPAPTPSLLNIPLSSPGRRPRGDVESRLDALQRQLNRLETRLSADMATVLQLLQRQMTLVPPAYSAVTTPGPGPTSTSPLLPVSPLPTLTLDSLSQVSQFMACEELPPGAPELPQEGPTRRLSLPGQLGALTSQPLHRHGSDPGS
row,Compound,"hERG current change (%, negative = inhibition) at 10uM"
1,O=C(c1ccccc1[N+](=O)[O-])N1CCC2(CC1)OCCO2,3.53%
2,CN1CCN(CCCC(=O)c2ccc(C3CCCC3)cc2)CC1.Cl.O,-50%
3,CCc1nnc(NS(=O)(=O)c2ccc(NC(=O)/C=C/c3ccc(F)cc3)cc2)s1,8.28%
4,O=C(CNC(=S)N(CCCN1CCOCC1)Cc1cccs1)NC1CCCCCCC1,-61.1%
5,CCCCN(CCCC)Cc1cc2ccccc2c2c1COC2,-54.6%
6,CCN(CC)S(=O)(=O)c1cccc(C(=O)N/N=C/c2ccc(O)c(O)c2O)c1,11.4%
7,CCOc1ccc(CN2CCN(Cc3[nH]c4ccccc4c3C)CC2CCO)cc1 (stereo not drawn),-75.8%
8,CCOc1ccc(C2CC(c3cccc(OC)c3OC)n3nnnc3N2)cc1Cl (stereo not drawn),-19.2%
9,O=C(CN(Cc1ccc(Cl)cc1)C(=O)c1csnn1)NCc1ccc(F)cc1,-66.6%
10,Cc1ccc(Nc2nc(N)nc(CN3CCN(Cc4ccc5c(c4)OCO5)CC3)n2)cc1,-73.3%
11,CCCCc1cc(=O)oc2c(CN3CCCC3)c(O)c(Cl)cc12,-20.9%
12,c1ccc(C2CCC(N3CCC(N4CCCCC4)CC3)CC2)cc1 (stereo not drawn),10.8%
13,COc1ccc(/C=N/c2nc3ccccc3n2CCN2CCCCC2)cc1OC,-14.3%
14,O=C(CN1C2CCCC1CC(NC(=O)c1ccco1)C2)Nc1ccccc1 (stereo not drawn),-45.2%
15,Cc1cccc(NC2=NC(C)(C)N=C(N)N2)c1C,16.5%
16,COc1ccc(CN2C(=O)CCC(C(=O)O)C2c2ccccc2)cc1 (stereo not drawn),25.6%
17,O=C(/C=C/c1ccccc1)Nc1cc(NC(=O)/C=C/c2ccccc2)cc(C(=O)O)c1,21.4%
18,Cc1cc(NCCCN)nc(-c2ccccc2O)n1,10%
19,CCCC(c1nnnn1Cc1ccc(F)cc1)N1CCN(CC)CC1 (stereo not drawn),-53%

row,Compound,"hERG current change (%, negative = inhibition) at 10uM"
1,N#Cc1cccc(NC(=O)COc2ccc(-n3ccnc3)cc2)c1,-67.5%
2,COc1ccc(OC)c(NC(=O)CCCNC(=O)c2ccc(Cl)cc2)c1,-9.27%
3,O=C(CCCC(=O)OCC1CCCO1)OCC1CCCO1 (stereo not drawn),8.27%
4,CC1=C(C(=O)N2CCCCC2)C2(CCC(C)CC2)OC1=O (stereo not drawn),-6.74%
5,Cc1cc(C)c(NC(=O)COC(=O)CCn2c(C)csc2=O)c(C)c1,-10.6%
6,C=C[C@@H]1C2=CCOC(=O)C2=CO[C@H]1O[C@@H]1O[C@H](CO)[C@@H](O)[C@H](O)[C@H]1O,20.1%
7,CCN1CCCC1CN(Cc1cc2cc(C)cc(C)c2[nH]c1=O)C(=O)Nc1ccccc1OC (stereo not drawn),-61.4%
8,CC(C)CN(CCCNC(=O)CN1C(=O)COc2ccc(S(=O)(=O)N3CCCC3)cc21)CC(C)C,-5.33%
9,Cc1ccc2nc(SCc3cn4c(C)cc(C)nc4n3)[nH]c2c1,-20.9%
10,COC(=O)c1ccc(-c2c(-c3ccccc3)ncc3cc(F)ccc23)cc1,7.97%
11,CCOc1ccc(/C=C/C(=O)CCC(=O)O)cc1,13.5%
12,COc1ccc(NC(=O)Nc2nnc(C(C)(C)C)s2)cc1,-18.8%
13,CCC(C)COC(=O)C(C#N)c1nc2ccccc2nc1N1CCCCC1 (stereo not drawn),-1.25%
14,CCn1nc(C)cc1C(=O)N1CCCC(C(=O)c2ccccc2SC)C1 (stereo not drawn),-1.16%
15,Cc1ccc2c(c1)C1CN(C)CCC1N2C(=O)c1cccnc1Cl.Cl (stereo not drawn),1.59%
16,COc1ccc(-c2c[n+](CC(=O)c3cccs3)c3n2CCC3)cc1.[Br-],10.4%
17,O=C(CN1CCCC1)Nc1sc2c(c1C(=O)Nc1ccc(Br)cc1)CCC2,-1.29%
18,CC(C)(C)NC(=O)C(OC(=O)c1cccs1)c1ccccc1 (stereo not drawn),58.8%
19,CCN1C(=O)/C(=C\c2cccs2)C(C(=O)OC)=C1C,5.41%

row,Compound,"hERG current change (%, negative = inhibition) at 10uM"
1,COc1cccc(-c2nn[nH]n2)c1O,9.02%
2,CCC1CCCCN1CCCNC(=O)C1CCN(Cc2nc(-c3ccc(Cl)cc3)oc2C)CC1 (stereo not drawn),-42.2%
3,CCCn1nnc(NC(=O)COc2ccc(C3CCCCC3)cc2)n1,-31.1%
4,Cc1cc(C)n(-c2cc(C(C)(C)C)nc3c(-c4ccccc4)cnn23)n1,14.6%
5,CCN(CCCNC(=O)COc1cc(=O)n(CC)c2ccccc12)c1ccccc1,-52.5%
6,CCn1c(SCc2nc(-c3ccccc3)no2)nc2ccccc21,-24.6%
7,O=C(C1=C[C@H](C2CCCCC2)C[C@H](OCc2ccc(CO)cc2)O1)N1CCN(Cc2ccccc2)CC1,-67.6%
8,CCOc1cc(S(=O)(=O)NCCCN2CCOCC2)ccc1F,3.16%
9,CCc1ccc(OCC(O)CN2CCC(CN3C(=O)c4cccc5cccc(c45)C3=O)CC2)cc1.Cl (stereo not drawn),-41.1%
10,O=C(NCc1ccccc1CN1CCCC1)c1cccc(S(=O)(=O)N2CCOCC2)c1,-44.5%
11,CC(=O)Nc1ccc(NC(=O)C2CC(=O)Nc3nc4ccccc4n32)cc1 (stereo not drawn),24.6%
12,Cc1ccc2[nH]c(=O)c(CN(Cc3ccccc3)Cc3nnnn3C3CCCC3)cc2c1,-6.83%
13,CCOC(=O)/C(C#N)=C/N1CCOCC1,-1.97%
14,Cc1ccc(CSC2=NCCN2C(=O)c2ccc([N+](=O)[O-])cc2)cc1,-42.9%
15,COc1ccc(CN2CCCC(C(=O)c3ccc(Cl)cc3)C2)cc1Cn1cccn1 (stereo not drawn),-83.9%
16,CNS(=O)(=O)c1cccc2cccnc12,11.1%
17,Cc1ccn(CCC(=O)NC2CC(C)(C)Cc3c2cnn3-c2ccccc2C)n1 (stereo not drawn),-25.6%
18,O=C(CN1CCOCC1)Nc1scc(-c2ccccc2)c1C(=O)N1CCOCC1,-34.9%
19,Cc1ccc(-c2nnc(N3CCCCC3)c3ccccc23)cc1S(=O)(=O)NCC1CCCO1 (stereo not drawn),-16%

# Source: paper PMC4336329 (PLoS ONE, 2015)
